Experimental findings from PubChem BioAssay (NCATS) are described below.

Active and inactive are the calls of the source.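 The calls were made as follows: active = compounds whose dose series gives a full or clear partial fitted curve of increased nuclear translocation; inconclusive = weak partial curve or effect only at the top dose; inactive = no dose-dependent translocation response.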 Bounds are passed on as bounds.
Potency is read from the fitted curve at half-maximal effect.

Sequence of Glucocorticoid receptor (Homo sapiens) (P04150 whole entry, looked up): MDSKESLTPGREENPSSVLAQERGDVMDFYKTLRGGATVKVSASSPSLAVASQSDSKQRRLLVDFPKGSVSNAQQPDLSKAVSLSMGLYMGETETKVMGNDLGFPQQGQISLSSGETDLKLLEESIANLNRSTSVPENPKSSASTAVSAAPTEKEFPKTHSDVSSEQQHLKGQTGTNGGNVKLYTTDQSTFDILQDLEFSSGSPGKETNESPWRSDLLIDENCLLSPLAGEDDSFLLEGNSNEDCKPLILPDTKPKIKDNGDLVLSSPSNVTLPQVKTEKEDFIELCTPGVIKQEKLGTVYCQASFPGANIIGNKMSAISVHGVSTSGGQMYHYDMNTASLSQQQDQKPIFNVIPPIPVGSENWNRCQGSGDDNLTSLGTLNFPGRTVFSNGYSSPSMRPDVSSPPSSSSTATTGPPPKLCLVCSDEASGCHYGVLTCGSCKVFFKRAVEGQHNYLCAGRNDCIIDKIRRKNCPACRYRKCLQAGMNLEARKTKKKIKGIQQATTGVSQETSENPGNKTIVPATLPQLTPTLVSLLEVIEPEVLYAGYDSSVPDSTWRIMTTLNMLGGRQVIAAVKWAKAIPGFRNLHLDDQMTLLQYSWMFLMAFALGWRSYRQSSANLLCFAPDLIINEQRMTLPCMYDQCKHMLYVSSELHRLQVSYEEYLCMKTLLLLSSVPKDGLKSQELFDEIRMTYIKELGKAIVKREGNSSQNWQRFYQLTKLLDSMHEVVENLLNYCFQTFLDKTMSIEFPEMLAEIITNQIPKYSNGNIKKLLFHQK

The experiment concerns the target Glucocorticoid receptor (Homo sapiens) (UniProt P04150). Description: GR-GFP Redistribution (AID 450). Conditions: U2OS GR-GFP nuclear translocation, laser cytometry, 2 h; series mostly up to 20.6 µM.
For the compound `Cc1nn2c(-c3ccc(Cl)cc3)nnc2s1`, the Potency was > 20.6 µM (inactive).
As to `Cn1c(NCCN2CCCCC2)cc(=O)n(C)c1=O`, the Potency was > 20.6 µM (inactive).
Consider `CCCOc1ccc(N2C(=O)CC(N(Cc3ccc(S(N)(=O)=O)cc3)C(=O)CC)C2=O)cc1` (centres undefined), for which the Potency was > 20.6 µM (inactive).
As for `CCOC(=O)c1c(CN2CCN(CCO)CC2)n(C)c2cc(Br)c(OC)cc12`, the figure is > 20.6 µM (inactive).
Consider `CCC(=O)N[C@@H]1CC(C(C)(C)NC(=O)CC)CC=C1C` (some centres undefined), for which the Potency was > 20.6 µM (inactive).
In the case of `CC1CCCCN1C(=O)C12CCC(C)(/C(=N/O)C1)C2(C)C` (centres undefined) it was > 20.6 µM (inactive); in that of `COC(=O)c1[nH]c(C)c(/C(O)=C2\C(=O)C(=O)N(CCN3CCOCC3)C2c2cccnc2)c1C` (centres undefined), > 20.6 µM (inactive); in that of `O=C(O)CC(C(=O)OCCOc1ccccc1)N1CCOCC1` (centres undefined), > 20.6 µM (inactive).
With `O=C(c1cccc(Cl)c1)N1CCN(C(=O)c2ccccc2F)CC1`, the Potency is > 20.6 µM (inactive).
For the compound `N#CC1=C(N)OC2=C(C(=O)CCC2)C1CCc1ccccc1` (centres undefined), the Potency was > 20.6 µM (inactive).
In the case of `CN/C(=C/[N+](=O)[O-])NCCSCc1ccc(CN(C)C)o1` it was > 20.6 µM (inactive); in that of `COc1ccc(C(CC(=O)O)NC(=O)OC(C)(C)C)cc1` (centres undefined), > 20.6 µM (inactive).
For the compound `COC(=O)c1ccc(Cn2c(O)c(N=O)c3ccccc32)o1`, the Potency is > 20.6 µM (inactive).
On to `Cc1cc(C)n(CC(=O)c2ccccc2)c(=O)c1C#N`, for which the Potency was > 20.6 µM (inactive).
In the case of `Nc1nnc(CSc2ccc(Cl)cc2)s1`, the Potency was > 20.6 µM (inactive).
With `CN(C)CCNC(=O)C12CC3(C)CC(C)(CC(C)(C3)C1)C2`, the Potency is > 20.6 µM (inactive).
Consider `CCCc1nnc(NC(=O)c2c(O)c3c([nH]c2=O)CCCC3)s1`, for which the Potency is > 20.6 µM (inactive).
`Fc1cnc(N2CCOCC2)nc1NCc1ccccc1`: the Potency is > 20.6 µM (inactive).
As for `CCN1CCc2c(C#N)c(NCc3ccccc3)nc(N(CC)CC)c2C1`, the figure is > 20.6 µM (inactive).
For `Cc1sc(-n2c(C)ccc2C)c(C#N)c1C`, the Potency was > 20.6 µM (inactive).
Regarding `COC(=O)c1ccc(C2/C(=C(\O)c3cccc(OC)c3)C(=O)C(=O)N2CCCN(C)C)cc1` (centres undefined), the Potency was > 20.6 µM (inactive).
For the compound `Cc1[nH]c2ccc3c(ncn3CCC#N)c2c1C`, the Potency was > 20.6 µM (inactive).
As for `COC(=O)c1sccc1NC(=O)c1c(C)cc(=O)oc1C`, the Potency is > 20.6 µM (inactive).
With `CN(C)S(=O)(=O)Nc1ccc(NS(=O)(=O)N(C)C)c(S(=O)(=O)c2ccccc2)c1`, the Potency was > 20.6 µM (inactive).
